Growth data for 37 compounds are collected here from PubChem BioAssay (NCI).

Structures are written as SMILES. Compounds without any hit were thinned out: in the full panel of roughly 83,000, 20% have a hit.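 The endpoint reported here, percent growth, reads 100 for growth as untreated, 0 for no net growth and -100 for all cells dead.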 Active and inactive are the calls of the source. Rule for the calls: active = growth percent below 10; inactive = the rest.

In the test the test system is HL-60(TB) leukemia. The test can be described thus: NCI-60 one-dose screen, 48 h (100 = growth as untreated, 0 = no growth, -100 = all killed). Conditions: 10 µM unless noted.
For the compound `Cc1cc(CSc2ccccc2C(=O)N2CC=C(c3ccccc3)CC2)on1`, the growth is 87.7% (inactive). For the compound `CC[C@H](C)C(=O)O[C@H]1CCC=C2C=C[C@H](C)[C@H](CC[C@@H]3CC=CC(=O)O3)[C@H]21`, the growth was -0.21% (active).

For `COc1ccc(C(O)(CCC(C)C)C(CN2CCOCC2)c2ccc(Cl)cc2)cc1` (configuration not stated), the growth was 20.9% (inactive). For `COc1c(O)cc2c(c1CC=C(C)C)OC(=O)c1c(cc(O)c(CC=C(C)C)c1O)O2` the value was 31% (inactive). As for `Cc1ccc(C(=O)O)o1`, the growth was 101% (inactive). Then `COc1ccc(/C=C/c2nc3ccccc3c(=O)n2-c2ccc(C#Cc3ccc(C(C)(C)C)cc3)cc2C)c(OC)c1`, with 67.4% (inactive); and `CCCCCCCCCCCCCCCC1=NC(C)(C)CN1C(C)C`, with -62.9% (active). Then `CC(C)(C)OC(=O)N[C@@H](Cc1ccccc1)C(=O)N(Cc1ccccc1)C1(C(=O)NCc2ccccc2)CCN(Cc2ccccc2)CC1`, with 7.23% (active). `CCCCCCCCCCCC(c1ccccc1)N(C)C` (configuration not stated): the growth is 104% (inactive).

On to `O=C1C[C@H](N2C(=O)c3ccccc3S2(=O)=O)C2CO[C@@H]1O2`, for which the growth was 106% (inactive). Consider `O=C(CCCCCCSc1nc(-c2ccccc2)cc(-c2ccccc2)n1)NO`, for which the growth is -33.2% (active). Then `C=CCn1c(SCC(=O)Nc2ccc(C(=O)/C=C/c3cc(OC)c(OC)c(OC)c3)cc2)nnc1-c1cc(-c2ccc(OC)cc2)nc2ccccc12`, with 96.4% (inactive); and `O=c1[nH]c2ccccc2cc1-c1nnc(Cc2ccccc2)o1`, with 27.1% (inactive); and `COC(=O)[C@]12CC[C@@H](C)[C@H](C)[C@@H]1C1=CC[C@@H]3[C@@]4(C)CC(=O)[C@H](O)[C@@]5(C)COC(=C45)C[C@@]3(C)[C@]1(C)CC2`, with -37.5% (active). Then `O=[N+]([O-])c1cc(Br)c2cccc3c2c1CC3`, with 94.4% (inactive); and `CCOC(=O)c1c(-c2ccc(OC)cc2)c(C#N)c2c(C#N)c(N)nn2c1N`, with -40.4% (active); and `C=C1C(=O)O[C@H]2[C@H]1CC/C(Cn1cc(-c3cc(C(F)(F)F)cc(C(F)(F)F)c3)nn1)=C\CC[C@@]1(C)O[C@@H]21`, with -49.1% (active). Regarding `O=C1c2cccc3cccc(c23)C(=O)N1CCCCCCCCCCN1C(=O)c2cccc3cccc(c23)C1=O`, the growth is 99.6% (inactive).

Turning to `O=C(Nc1cccc(Oc2nnc(Cl)c3ccccc23)c1)Nc1ccc(Cl)c(C(F)(F)F)c1`, the growth is -16.7% (active).

As for `CCN1CCN(c2nc(NNC(=O)c3ccccc3)nc(N3CCN(C(c4ccccc4)c4ccccc4)CC3)n2)CC1`, the growth is 23.3% (inactive). For `O=C(CSc1nnc2sc(Nc3cccc(Cl)c3)nn12)c1ccc(F)cc1` the value was 82.7% (inactive). For `COc1ccc(S(=O)(=O)NCCCNc2nccc(-c3c(-c4ccc(F)cc4)nc4sccn34)n2)cc1` the value was 70.4% (inactive); for `O=C(CCc1nnc(Cn2cncn2)o1)c1nc2ccccc2[nH]1`, 108% (inactive). For `CCN(CC)CCOc1ccc(/C(=C(\C)c2ccc(Cl)cc2)c2ccc(Cl)cc2)cc1` the value was 41.4% (inactive).

With `CN1/C(=C\C=C\C2=[N+](C)c3ccccc3C2(C)C)C(C)(C)c2ccccc21`, the growth is -22.5% (active).

`COc1ccc(N=Nc2cc(OC)c(OC)c(OC)c2)cc1`: the growth was 42.4% (inactive). For `Cc1n[nH]c2ccc(Br)cc2c1=O` the value was 94.3% (inactive); for `N#Cc1c(-c2cccc(Cl)c2)cc(-c2cccc(Cl)c2)[nH]c1=O`, -11.9% (active). For `CCN1C(=O)N(CC)C2Nn3c(s/c(=C\c4ccccc4Br)c3=O)=NC21` (configuration not stated) the value was -34.7% (active); for `Cc1ccc(S(=O)(=O)N/N=C2\CCCc3ccccc32)cc1`, 80.4% (inactive); for `FC(F)(F)c1ccccc1-c1cn2c(ccc3ccccc32)n1`, 48.1% (inactive). Take `Oc1ccc(C(c2ccc(O)cc2)c2ccc(Cl)cn2)cc1`: the growth is 101% (inactive). As to `Cn1cc(-c2noc(-c3cn(C)c4ncc(Br)cc34)n2)c2cc(Cl)ccc21`, the growth is 102% (inactive). Consider `C#CCN1C(=O)/C(=c2\sc3n(c2=O)C2C(NN=3)N(CC)C(=O)N2CC)c2ccccc21` (configuration not stated), for which the growth was -29.4% (active). For `COc1ccc(OC)c(NC2=C(SCCc3ccccc3)C(=O)c3ccccc3C2=O)c1` the value was 93.4% (inactive); for `COc1ccc(OC)c(C2OC(c3ccc4ccccc4c3O)=NN2C(C)=O)c1` (configuration not stated), 19% (inactive). As for `O=C(CC1(O)C(=O)Nc2c(Cl)ccc(Cl)c21)c1ccc(Cl)cc1Cl` (configuration not stated), the growth was 80.8% (inactive).
